# High-throughput results from PubChem.
# The list is not random: actives were taken first. Their share in the collection is about 21%.
# Pf growth 48h = Primary qHTS for delayed death inhibitors of the malarial parasite plastid, 48 hour incubation. P. falciparum luciferase growth in erythrocytes, 48 h. Potency, µM (top dose mostly 28.7 µM), for inactives: top-dose activity change, negative = inhibition, hits mostly inhibitors. 310,000 compounds, 5.9% hits. AID 504832, 2011; also: potency is read from the fitted curve at half-maximal effect; % is scaled to controls: 0 for no effect and ±100 for the full control effect
#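 Parasite viability was followed by luminescence of a genomically integrated firefly luciferase. Cultures held 0.1% parasitemia at 2% hematocrit (final), incubated under 5% CO2 at 37 C.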
# Shiga inhibitor = A qHTS for Small Molecule Inhibitors of Shiga Toxin; Vero cells, Shiga toxin protein synthesis inhibition reporter; inhibition, % at 38.7 µM; 290,000 compounds, 9.2% hits; AID 2315, 2010; in the data active = inhibition mostly above about 28%, no sharp cut-off; inactive = mostly below about 43%; also: 0% is about no effect
# CHX counter = Cycloheximide Counterscreen for Small Molecule Inhibitors of Shiga Toxin | cell reporter, cycloheximide protein synthesis inhibition counterscreen | max response, % | 300,000 compounds, 12% hits | AID 2314, 2010; in the data active = max response mostly above about 13%, no sharp cut-off; inactive = mostly below about 14%; also: read at 38.3 µM for the half of the compounds with a filed dose; 0% is about no effect
# Pf growth 96h = Primary qHTS for delayed death inhibitors of the malarial parasite plastid, 96 hour incubation; P. falciparum luciferase reporter growth, 96 h; Potency, µM (doses to about 28.7 µM), inactives show at the top dose activity change, negative = inhibition, hits mostly inhibitors; 320,000 compounds, 6.9% hits; AID 504834, 2011; also: potency is read from the fitted curve at half-maximal effect; % is scaled to controls: 0 for no effect and ±100 for the full control effect
#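 P. falciparum expressing integrated firefly luciferase grown in erythrocytes (2% hematocrit, 0.05% parasitemia final) with compounds for 96 hours at 37 C, 5% CO2. Growth inhibition read as loss of luminescence after adding luciferase detection reagent.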
# Numbers without * were called inactive; i = inactive; ? = inconclusive; · = not tested or not shown; [ ] = remark or other dose. Unless noted, calls follow the shape of the dose curve; as a rule, active = well fitted inhibition curve with a large enough effect; inconclusive = small, poorly fitted or top-dose-only effect, or another doubt; inactive = no such curve, though single readings can be large or run the other way.
SMILES,Pf growth 48h,Shiga inhibitor,CHX counter,Pf growth 96h
COc1ccc(CNC(=O)c2ccc(S(=O)(=O)NCc3ccco3)cc2)cc1,-4%,·,·,-6%
CCN(CC(=O)Nc1c(F)cccc1F)C(=O)c1cccc(S(=O)(=O)N(C)c2ccccc2)c1,?,·,·,-3%
NS(=O)(=O)c1ccc(CCNC(=O)/C=C/c2ccccc2[N+](=O)[O-])cc1,-2%,-5,-2,3%
O=C(Nc1ccc(N2CCOCC2)c(Cl)c1)C1CCCCC1,9%,129,52*,19%
COc1cc2ccccc2cc1C(=O)N1CCCC(C(F)(F)F)C1 (stereo unspecified),0.52µM*,·,·,0.47µM*
Cc1cccc(NC(=O)c2cccnc2)c1,74%,13,9,-10%
Cc1ccc(NC(=O)c2cccs2)cc1[N+](=O)[O-],27%,38*,36*,?
CCC(NC(=O)NC1CCCCC1)c1ccccc1 (stereo unspecified),7%,-5,0,i
Cc1oc(-c2ccc(Cl)cc2)nc1CS(=O)CC(=O)NCCCN1CCCC(C)C1 (stereo unspecified),2%,3,0,-22%
CCOC(=O)C1(Cc2ccccc2)CCCN(S(=O)(=O)N(C)C)C1 (stereo unspecified),-14%,-2,-2,?
CCN(C(=O)Cc1c(C(=O)O)n(C)c2ccccc12)c1cccc(C)c1,12%,2,1,108%
COc1ccc2[nH]cc(CCNC(=O)Cc3ccc(Cl)cc3)c2c1,-18%[0.00184 µM],-3,-6,-4%
O=[N+]([O-])c1cccc(-c2nc(-c3ccccc3)no2)c1,264%,49*,16,-65%
CCOc1ccc(CN(C)C(=O)CCl)cc1,6.6µM*,9,4,12%[5.75 µM]
CCOC(=O)C1=C(COC(=O)CNC(=O)c2ccc(C)cc2)NC(=O)NC1C (stereo unspecified),22%,-32,11,24%
Cc1ccc(S(=O)(=O)N[C@H](C(=O)OCC(=O)N2N=C(c3ccc(Cl)cc3)CC2c2ccco2)C(C)C)cc1 (stereo partly specified),10µM*,-3,1,?
O=C(CSCc1c(F)cccc1Cl)NCc1cccnc1,-1%,-2,2,?
COc1ccccc1C(=O)N1CCN(C2CCN(Cc3ccccc3)CC2)CC1,11%,-5,43*,0%
COc1ccc(Cl)cc1NC(=O)C1CCN(S(C)(=O)=O)CC1,-11%,·,-1,0%
CC(=O)c1c(C)nn(-c2ccccc2)c1C,0%,-3,-1,8%
COc1cnc(-c2ccccc2)nc1Oc1cccc(C)c1C,-12%,-14,-3,-1%
COc1ccc(CCC(C)NC(=O)CCc2ccccc2)c(OC)c1 (stereo unspecified),9.3µM*,-10,-4,?
Cc1c(C)n(Cc2ccccc2)c2ccc(C(=O)OCCCN(C)C)cc12,?,-8,0,4.1µM*
O=C1c2nccnc2C(=O)N1c1ccc(C(F)(F)F)cc1,19%,-4,-3,69%
CC1C/C(=N\NC(=O)c2cccnc2)CC(C)(C)C1 (stereo unspecified),13%,65,18*,5%
SMILES,Pf growth 48h,Shiga inhibitor,CHX counter,Pf growth 96h
O=C(NCc1ccc(/C=N\NC(=O)C(=O)Nc2ccccc2Br)o1)C(=O)Nc1ccccc1,-5%,-2,13,-16%
COc1ccc(C(=O)Nc2cccnc2)cc1OC,35%,23,13*,-1%
CC(C)(C)c1cc(C(=O)NNc2cccc(Cl)c2)n(Cc2ccccc2)n1,?,46*,20*,?
CCc1ccc(S(=O)(=O)/N=C2\C=C(Nc3ccc(C(=O)O)cc3)C(=O)c3ccccc32)cc1,2.3µM*,-14,-4,3.7µM*
Nc1c(-c2ccc(Cl)cc2)cnc2c(-c3ccccc3)cnn12,14%[0.00184 µM],89*,36*,344%
CC1(C)Cc2c(sc3c2C(=O)NC(c2cccnc2)N3)CO1 (stereo unspecified),19%,6,-1,23%
COC(=O)c1ccc(Cn2cc([N+](=O)[O-])cn2)cc1,20%,52,-2,-3%
COc1cccc(NC(=O)c2ccccc2Oc2ccccc2)c1,-49%,14,-2,?
CCOc1ccc2c(c1)C(=NNC(=O)c1ccncc1)c1cc(OCC)ccc1-2,9.3µM*,-23,7,2.1µM*
COc1ccc(NC(=O)CCCc2ccccc2)c(OC)c1,32%,·,19*,1%
O=C(NCCc1ccccc1)c1cnc(Cl)c(Cl)c1,·,105*,31*,9%
Cn1c(C(=O)N2CCCC(C(=O)NCCc3ccccc3)C2)cc2sccc21 (stereo unspecified),?,61*,18*,212%
CCN(CC)S(=O)(=O)c1ccc2oc(C(=O)N3CCCCCC3)c(C)c2c1,13µM*,-16,-2,-5%
COc1ccccc1-n1cnc2cc(NCc3ccco3)ccc21,?,48,13,-4%[5.75 µM]
CNS(=O)(=O)c1cccc(C(=O)OCC(=O)Nc2ccc(-c3nc4ccc(C)cc4s3)cc2)c1,116%,94*,45*,96%
CC1CCN(C(=O)c2ccc3c(c2)OCO3)CC1,0%,3,9,13µM*
CCCn1c(-c2cccs2)nc2ccccc21,-17%,18,20,?
Cc1ccnc(NC(=O)c2cccc(NC(=O)Cc3ccccc3)c2)c1,-16%,41,15*,?
COc1ccc(C)cc1Nc1n[n+](-c2ccccc2)c(-c2cc(OC)c(OC)cc2Br)s1,?,-7,-2,9.3µM*
COc1ccc(O)c(/C=N/NC(=S)Nc2cccnc2)c1,?,91*,34*,0.52µM*
COc1ccccc1CNC(=O)c1cc(C(=O)CC(C)C)c[nH]1,8%[0.00184 µM],3,-1,0%
COc1ccc(Cl)cc1NC(=O)Nc1ccc(C(=O)N2CCCC2)cc1,0%,55*,17*,56%
CCN1C(=O)[C@H]2[C@@H](c3ccc(-c4ccccc4)cc3)N[C@@](CC(C)C)(C(=O)OC)[C@H]2C1=O,8.3µM*,·,·,9.3µM*
CCOC(=O)c1cccc(NC(=O)c2cc3sccc3n2C)c1,116%,46*,39*,·
Cc1ccccc1OCc1nc2ccccc2c(=O)n1/N=C/c1cn[nH]c1-c1ccccc1,?,30,7,?
SMILES,Pf growth 48h,Shiga inhibitor,CHX counter,Pf growth 96h
CN(C)S(=O)(=O)c1ccc(C(=O)Nc2nc(-c3cc4ccccc4o3)cs2)cc1,-16%,3,1,?
CN1C(=O)N(CC(=O)N2CCN(S(=O)(=O)/C=C/c3ccccc3)CC2)C(=O)C12CCCCC2,?,·,·,-14%
COC(=O)C1=CN(Cc2ccc(OC)cc2)C=C(C(=O)OC)C1c1cc(OC)c(OC)c(OC)c1,1.3µM*,-6,1,?
Cc1ccc(C(=O)NCCCc2ccccc2)s1,?,134*,53*,?
COc1ccc(CNc2nc(Cl)c(C#N)s2)cc1,·,45*,41*,0%
CCCCC/C=C\C/C=C\C/C=C\C/C=C\CCCC(=O)NC1CC1,·,12,12,·
O=C(c1ccc2ccccc2c1)N1CCCCC1,6%,-7,-4,25%
O=C(c1cc2ccccc2cc1O)N1CCCC(C(F)(F)F)C1 (stereo unspecified),-4%,-14,10,?
COc1ccc(-c2cc(C(=O)N3CCN(C(=O)c4ccccc4F)CC3)[nH]n2)cc1,?,-12,2,?
C#CCSC1=C(C#N)C(c2cccs2)C(C(=O)OCC)=C(C)N1 (stereo unspecified),10µM*,35,24*,3%
Cc1ccc(NC(=O)C2CCN(S(=O)(=O)c3cccs3)CC2)cc1,?,19,7,?
